EWS-Fli block: inhibitors of EWS/Fli oncoprotein transcriptional activity | A673 NR0B1-luciferase reporter, viability-normalised | inhibition, % at 12.6 µM | 0.67% of 350,000 active | AID 651661;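 active = mean inhibition of at least 50% after viability correction, with every replicate also passing that limit; inconclusive = mean reaches 50% but only one of two replicates passes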;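 note: firefly luciferase signal divided by Alamar Blue viability fluorescence both relative to DMSO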
LGR2 antag: blocks bursicon-induced cAMP signaling via Drosophila LGR2. AID 720647. inhibition, % at 9.99 µM. 0.35% of 380,000 active. HEK293 LGR2, CRE-luciferase, bursicon-stimulated, 4 h;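 active = drop in luminescence signal, shown as inhibition above about 50% in the replicate tests, limit read from the data, passing the limit was not always enough; inconclusive = probably only some replicates passing the limit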;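 note: agonist challenge used bursicon conditioned medium at about half maximal strength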
TRPM1 prom inh: MITF TRPM1 promoter inhibition in SK-MEL-5 cells; SK-MEL-5 TRPM1 promoter luciferase, 24 h; inhibition, % at 12.5 µM; 0.83% of 330,000 active;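 active = mean inhibition across replicates of 60% or more, whatever share of single replicates reaches that level; inconclusive = some that reach 60%, reason not given; inactive = mean inhibition across replicates below 60%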
Shn3 inh set2: reduces Shn3 3'UTR luciferase signal in osteoblasts; AID 588674; 0.52% of 360,000 active; inhibition, % at 12.5 µM; Clone20 osteoblast Shn3 3'UTR firefly luciferase, 24 h;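 active = mean inhibition of at least 75% with every replicate also reaching 75%; inconclusive = mean inhibition at least 75% but some replicate below; inactive = mean inhibition below 75%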;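 note: 0% = median of neutral control wells and 100% = pilot-screen positive control compound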
PAX8 inh HTS: PAX8 transcriptional activity inhibition. inhibition, % at 12.6 µM. 1.2% of 360,000 active. AID 652154. RMG-I TPO-luciferase reporter, SteadyGlo, 24 h;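 active = mean replicate inhibition at least 60% with every replicate also reaching 60%; inconclusive = only one of the two criteria is met; inactive = mean below 60% and not all replicates reaching 60%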;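 note: luciferase light reporting Pax8 driven TPO promoter activity; plate controls were median of neutral control wells for no effect and mitoxantrone controls for full effect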
LMP1 NFkB inh: Epstein-Barr LMP1 NF-kappaB reporter inhibition; LMP1-induced NF-kappaB luciferase reporter cells, luminescence; inhibition, % at 12.5 µM; 0.69% of 350,000 active; AID 504558; in the data active = inhibition above about 41%; inconclusive = no clear call, values can overlap the other calls;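 note: 0% = neutral control wells and 100% = reference inhibitor control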
* marks the source's active call; other numbers are inactive results; ? = inconclusive; nt = no result shown; ! = not active in a repeat. Most compounds without a hit are left out; they make up all but 2.2% or so of the library.

SMILES	EWS-Fli block	LGR2 antag	TRPM1 prom inh	Shn3 inh set2	PAX8 inh HTS	LMP1 NFkB inh
COc1ccc2c3c([nH]c2c1)[C@@H](CO)N(C(=O)CN(C)C)CC31CCN(Cc2ccccc2Cl)CC1	15	9	nt	nt	-16	nt
O=C(C[C@@H]1C[C@H]2c3cc(NS(=O)(=O)c4ccc(F)cc4)ccc3O[C@H]2[C@H](CO)O1)NCC1CC1	5	5	nt	nt	10	nt
Clc1ccc2nc(-c3ccco3)c(Cc3ccccc3)n2c1	5	-10	nt	-18	4	nt
Cc1ccc(S(=O)(=O)Nc2ccc3c(c2)CC(=O)N([C@H](C)CO)C[C@H](C)[C@@H](CN(C)Cc2ccc(C(F)(F)F)cc2)O3)cc1	14	-6	nt	nt	42	nt
COc1ccc(NC(=O)Nc2ccc3c(c2)CC(=O)N([C@H](C)CO)C[C@H](C)[C@@H](CN(C)Cc2ccc(Oc4ccccc4)cc2)O3)cc1	5	17	nt	nt	69*	nt
O=C(c1ccccc1)N1CC2(C1)[C@@H](c1ccccc1)[C@H](CO)N2CC1CC1	1	17	nt	nt	-1	nt
CC(=O)O[C@@H]1[C@H]2[C@@H](C[C@@H](C)[C@@H]3C=CC(=O)[C@@]13C)OC(=O)[C@@H]2C	-6	5	2	-30	-14	5
Cc1cc(C(=O)Nc2cccc(C(=O)O)c2)oc1C	nt	nt	87*	61	nt	66*
C/C(=N\NC(=O)c1ccccc1O)c1cccs1	28	52*	24	24	33	34
Cc1ccc(-c2nc(Nc3ccc(O)cc3)c3ccccc3n2)cc1	-31	-15	-15	15	21	-16
COc1ccc(-n2c(-c3ccc(Br)cc3)c[n+]3c2CCCCC3)cc1	24	11	49	89*	84*	4
COc1ccc(S(=O)(=O)Nc2ccc3c(c2)C(=O)N([C@@H](C)CO)C[C@H](C)[C@H](CN(C)C(=O)NC2CCCCC2)OCCCC[C@@H](C)O3)cc1	12	-1	nt	nt	-8	nt
CC(C)NC(=O)N(C)C[C@H]1OCCCC[C@H](C)Oc2ccc(NS(=O)(=O)c3ccc(Cl)cc3)cc2C(=O)N([C@@H](C)CO)C[C@@H]1C	-4	3	nt	nt	-1	nt
O=C1N(Cc2ccccc2)Cc2ccccc2[C@@H]2OC(c3ccc(OCCCO)cc3)=N[C@]12Cc1ccccc1	10	nt	nt	nt	64*	nt
COCCn1c(C)cc(C(=O)CSc2nc3ccccc3o2)c1C	nt	nt	-27	30	-147	-14
CSc1nc2ccc(NC(=O)C3=NNC(=O)CC3)cc2s1	-1	-39	nt	-4	-1	-27
O=C(Nc1ccc(Cl)cc1)N[C@@H]1CC[C@@H](CCNS(=O)(=O)c2ccccc2F)O[C@H]1CO	-7	7	nt	nt	43	nt
COc1cccc(NC(=O)N[C@@H]2C=C[C@@H](CC(=O)NCc3ccncn3)O[C@@H]2CO)c1	2	-10	nt	nt	-29	nt
CCCC(=O)Nc1ccc2c(c1)C(=O)N(C)[C@@H]1CC[C@@H](CC(=O)Nc3cn(C)nc3C)O[C@@H]1CO2	-3	-1	nt	nt	1	nt
CN1CCN(Cc2nc3ccccc3c(=O)n2Cc2nc(-c3ccc4ccccc4c3)cs2)CC1	40	90*	88*	93*!	17	6
Cc1ccc(-c2csc(N/N=C/c3ccco3)n2)cc1	nt	-77	-72	-56	nt	-52
Cc1ccc(C(=O)c2coc3c2C(=O)C(=O)c2ccccc2-3)cc1	nt	nt	-67	-34	nt	-5
CCc1cccc2sc(N3CCN(C(=O)c4ccc([N+](=O)[O-])o4)CC3)nc12	nt	nt	77*	75	nt	-44
Cc1nc(-c2ccc(C(=O)Nc3ccccc3F)cc2)cs1	61*	83*	49	32	-4	20
Cn1c(-c2ccccc2)c(CCO)c2ccccc21	nt	nt	1	-6	-2	-16
SMILES	EWS-Fli block	LGR2 antag	TRPM1 prom inh	Shn3 inh set2	PAX8 inh HTS	LMP1 NFkB inh
CCOC(=O)c1sc(NC(=O)c2ccc3ncsc3c2)nc1C	87*	-28	nt	-46	33	-22
COC(=O)c1ccccc1NC(=S)N(Cc1ccc2c(c1)OCO2)Cc1cc2ccc(OC)cc2[nH]c1=O	88*	-1	-3	-14	-21	-4
O=C(N/N=C/c1cc(Cl)ccc1O)C(=O)Nc1ccccc1OC(F)(F)C(F)F	-9	24	65*	88*	70*	17
CCCNC(=O)N1CC2(CN(C(=O)c3cccc(F)c3)C2)c2c([nH]c3cc(OC)ccc23)[C@@H]1CO	3	-7	nt	nt	nt	nt
CCCCn1c(=O)[nH]c(=O)c2c1nc(Cn1ncc(Cl)c(Cl)c1=O)n2CCC	46	24	92*	98*	97*	-46
Cc1cccc(OCC(O)Cn2c(=N)n(CCN3CCCCC3)c3ccccc32)c1 (stereo unspecified)	nt	nt	79*	64	19	6
O=S(=O)(/C=C/C=C/S(=O)(=O)c1ccccc1)c1ccccc1	65*	46	111*	98*	117*	-10
C[C@@H]1CN([C@H](C)CO)C(=O)Cc2cc(N(C)C)ccc2O[C@@H]1CN(C)Cc1ccc(C(=O)Nc2ccccc2N)cc1	8	-19	nt	nt	62*	nt
COc1ccc(CN(C)C[C@H]2OCCCC[C@@H](C)Oc3ccc(NS(=O)(=O)c4ccc(C)cc4)cc3C(=O)N([C@H](C)CO)C[C@H]2C)cc1	59*	4	nt	nt	-4	nt
C[C@@H]1CCCCO[C@H](CN(C)CC2CCCCC2)[C@H](C)CN([C@@H](C)CO)C(=O)c2cc(NC(=O)Nc3ccc(F)cc3)ccc2O1	58*	16	nt	nt	8	nt
Cc1ccc(-n2nc(C)c(NC(=O)CCl)c2C)cc1C	nt	-30	-30	-56	112*	-10
O=C(NC1CC2CCCC(C1)N2Cc1ccccc1)C1CCCCC1 (stereo unspecified)	-6	4	0	21	-25	1
CC1=C(C#N)C(C(F)(F)F)(C(F)(F)F)N=C(c2ccco2)N1	nt	nt	10	89*	nt	5
COc1ccc2[nH]c(C)c(CCN3C(=O)C4CC=CCC4C3=O)c2c1 (stereo unspecified)	-18	2	-2	1	-4	1
CCCNC(=O)N1CC2(CN(Cc3ccc(OC)cc3)C2)c2c(n(C)c3cc(OC)ccc23)[C@H]1CO	5	-18	nt	nt	nt	nt
COc1ccccc1C(=O)Nc1nc(-c2ccc(S(=O)(=O)N3CCOCC3)cc2)cs1	nt	nt	81*	89*	nt	29
CCOC(=O)c1nnn(-c2ccc([N+](=O)[O-])cc2[N+](=O)[O-])c1C	0	24	77*	-23	30	-35
CCN1C=CC(=C2C(=O)c3ccccc3C2=O)C=C1	nt	nt	100*	?	nt	90*
COc1ccc2c3c([nH]c2c1)[C@@H](CO)N(C(=O)Nc1cccc(F)c1)CC31CN(CC2CCOCC2)C1	4	-11	nt	nt	nt	nt
COc1ccc2c3c(n(C)c2c1)[C@@H](CO)N(C(=O)Nc1ccc(F)cc1)CC31CN(S(=O)(=O)c2cccs2)C1	12	23	nt	nt	nt	nt
CC1Cc2nc(SCC(=O)N3CCN(c4ccccc4)CC3)n(C)c(=O)c2S1 (stereo unspecified)	16	-6	-1	0	26	77*
O=C(C[C@@H]1CC[C@@H]2[C@H](COC[C@H](O)CN2S(=O)(=O)c2cccc(Cl)c2)O1)Nc1ccc(-c2ccccc2)cc1	-2	-3	nt	nt	94*	nt
COc1ccc(S(=O)(=O)N2CCOc3ccccc32)cc1	56*	4	30	-4	-2	2
CCOC(=O)c1cnc(-n2nc(C)cc2C)nc1NCc1ccc2c(c1)OCO2	nt	nt	11	94*	-8	10
COc1ccc(CN(C(=O)c2nsc(Cl)c2Cl)C(C(=O)NC2CCCC2)c2ccc(C)cc2)cc1 (stereo unspecified)	-1	3	-4	20	1	54*
